High-throughput results as filed in PubChem BioAssay.
The list is not random: actives were taken first. Their share in the collection is about 18%.
TDP1 inh: blocks human tyrosyl-DNA phosphodiesterase 1. AID 485290. hit rate 0.28% among 350,000. Q9NUW8. Potency, µM (doses to about 130 µM), inactives show top-dose activity change, negative = inhibition, usual class: inhibitors. recombinant TDP1, AlphaScreen DNA substrate cleavage; also: potency is read from the fitted curve at half-maximal effect; % is scaled to controls: 0 for no effect and ±100 for the full control effect; nearly all actives have a fitted effect of over 40% in size
Target sequence (Q9NUW8 whole entry, looked up): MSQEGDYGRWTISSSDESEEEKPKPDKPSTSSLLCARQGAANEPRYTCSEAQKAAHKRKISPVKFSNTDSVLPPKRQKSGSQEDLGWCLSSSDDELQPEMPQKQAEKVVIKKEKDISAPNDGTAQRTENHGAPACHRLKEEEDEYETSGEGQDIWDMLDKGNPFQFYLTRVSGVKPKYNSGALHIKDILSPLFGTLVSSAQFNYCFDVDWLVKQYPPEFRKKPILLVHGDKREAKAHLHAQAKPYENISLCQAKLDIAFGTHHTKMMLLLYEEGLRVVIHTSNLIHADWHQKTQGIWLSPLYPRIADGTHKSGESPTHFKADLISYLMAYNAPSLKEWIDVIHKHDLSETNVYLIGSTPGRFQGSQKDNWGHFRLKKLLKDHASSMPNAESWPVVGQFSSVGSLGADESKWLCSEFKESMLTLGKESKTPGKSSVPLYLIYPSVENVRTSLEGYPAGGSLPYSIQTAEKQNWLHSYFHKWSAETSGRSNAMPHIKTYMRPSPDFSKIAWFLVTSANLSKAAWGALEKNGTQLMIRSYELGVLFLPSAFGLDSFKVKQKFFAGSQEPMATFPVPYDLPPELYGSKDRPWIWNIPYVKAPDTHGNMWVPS
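Steps: enzyme plus compound, 15 min RT; add biotin/phosphotyrosine-FITC oligonucleotide (15 nM final), react 5 min; add donor/acceptor beads (10 ug/ml final), 10 min; read AlphaScreen. Tdp1 at 1 nM final.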
DT40 TDP1 no CPT: qHTS for Inhibitors of human tyrosyl-DNA phosphodiesterase 1 (TDP1): qHTS in cells in absence of CPT. DT40 Tdp1-/- hTDP1 cells, no CPT, ATP luminescence, 48 h. Potency, µM (top dose mostly 46.2 µM), for inactives: top-dose activity change, negative = growth inhibition, actives largely listed as inhibitors. hit rate 15% among 420,000. AID 686978, 2013; also: potency is read from the fitted curve at half-maximal effect; % is scaled to controls: 0 for no effect and ±100 for the full control effect; nearly all actives have a fitted effect of over 55% in size
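No-CPT arm: Tdp1-/-;hTDP1 DT40 cells (400/well) plus compounds, incubated ≥48 hr at 37 °C. Readout CellTiter-Glo luminescence.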
IL1B secr inh: inflammasome signaling inhibition, IL-1 beta readout; activity change, % at 57.5 µM; THP-1 LPS/ATP IL-1B secretion, AlphaLISA, 16 h; stronger effect = lower value; AID 743279; hit rate 4.7% among 360,000; in the data active = activity change below about -50%; inconclusive = mostly about -30% to -49%; also: % is scaled to controls: 0 for no effect and ±100 for the full control effect
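THP-1 cells pretreated 1 hr with compounds (up to 57.5 uM final), then stimulated with LPS (250 ng/mL final) plus ATP (1.25 mM final); secreted IL-1B measured by AlphaLISA after 16 hr, decreased signal indicating inhibition.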
TGFb SMAD3 inh: TGF-b pathway inhibition; hit rate 1.2% among 410,000; HepG2 CAGA-GFP TGF-b/SMAD3 reporter, GFP fluorescence, 18 h; TGF-beta stimulated, 500 pg/mL final; Potency, µM (highest dose often 46.1 µM), inactives show at the top dose activity, negative = inhibition, most hits filed as inhibitors; also: potency is read from the fitted curve at half-maximal effect; % is scaled to controls: 0 for no effect and ±100 for the full control effect; nearly all actives have a fitted effect of over 65% in size
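First, reporter cells (HEPG2 CAGA-GFP) rested 2 h at 37 degrees C. Next, compounds were pinned in and TGF-beta added to 500 pg/mL final. After 18 h, GFP was imaged per cell and summed per well.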
DT40 TDP1 CPT: growth inhibition of DT40 Tdp1-/-;hTDP1 cells with camptothecin (screen for TDP1 inhibitors); Potency, µM (series often up to 46.2 µM), for the others: at the top dose activity change, negative = growth inhibition, most hits filed as inhibitors; hit rate 12% among 420,000; chicken DT40 Tdp1-/-;hTDP1 cells + 20 nM CPT, ATP luminescence, 48 h; also: potency is read from the fitted curve at half-maximal effect; % is scaled to controls: 0 for no effect and ±100 for the full control effect; nearly all actives have a fitted effect of over 55% in size
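Cell growth measured by CellTiter-Glo luminescence after a minimum 48 h, 37 C compound exposure with 20 nM CPT in Tdp1-knockout DT40 cells stably expressing hTDP1, seeded 400/well; qHTS titration format.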
HepG2 tox: counter-screen for TGF-b inhibitors: cytotoxicity in HepG2 cells; HepG2 CAGA-GFP viability, ATP luminescence, 18 h; Potency, µM (doses to about 46.1 µM), for the others: at the highest dose activity change, negative = cytotoxicity, hits mostly cytotoxic; hit rate 0.76% among 410,000; AID 588856; also: potency is read from the fitted curve at half-maximal effect
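CellTiter-Glo luminescence gave cytotoxicity after 18 hours at 37 degrees C. The cells were HepG2 CAGA-GFP in 1% FBS DMEM, stimulated with 500 pg/mL TGF-beta after compound addition. %Activity was normalised to no-cell wells (complete cell-killing) and DMSO (no toxicity), and curves were fitted and classified.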
* marks the source's active call; other numbers are inactive results; ! = a repeat was not active; [ ] = dose if it differs, or a comment. Unless noted, calls follow the shape of the dose curve; as a rule, active = well fitted curve in the direction sought with a large enough effect; inconclusive = small, poorly fitted or top-dose-only effect, or another doubt; inactive = no such curve, though single readings can be large; an effect the other way counts as inactive or inconclusive.

For CCc1nc2c(OCCOC)cccn2c1N(C)C(=O)Nc1ccccc1OC the results were DT40 TDP1 no CPT -5%, IL1B secr inh -11, TGFb SMAD3 inh 22%, DT40 TDP1 CPT -6% and HepG2 tox -3%.
O=C(CN(C1CC1)S(=O)(=O)c1ccc(S(=O)(=O)NC2CCCCC2)cc1)Nc1ccccc1 was read as TDP1 inh 4%, DT40 TDP1 no CPT inconclusive, IL1B secr inh -13, TGFb SMAD3 inh -18%, DT40 TDP1 CPT inconclusive and HepG2 tox 15%.
COc1cc(C(=O)Nc2ccc(S(=O)(=O)N(C)c3ccccc3)cc2)cc(OC)c1OC was read as TDP1 inh 5%, DT40 TDP1 no CPT inconclusive, IL1B secr inh inconclusive, TGFb SMAD3 inh 0%, DT40 TDP1 CPT 16µM* and HepG2 tox -75%.
`COc1ccccc1NC(=O)Nc1nc(CC(=O)NCc2cccnc2)cs1` gave TDP1 inh 4%, DT40 TDP1 no CPT -14%, IL1B secr inh 4, TGFb SMAD3 inh 0%, DT40 TDP1 CPT inconclusive and HepG2 tox 0%.
For COc1ccc(-n2nc3ccc(N)cc3n2)cc1 the results were DT40 TDP1 no CPT inconclusive, IL1B secr inh 39, TGFb SMAD3 inh -16%, DT40 TDP1 CPT 16µM* and HepG2 tox -10%.
For COc1ccc(C(=O)COC(=O)CCCC(=O)NC2CCCCC2)cc1 the results were TDP1 inh 4%, DT40 TDP1 no CPT -20%, IL1B secr inh 4, TGFb SMAD3 inh 5%, DT40 TDP1 CPT -28% and HepG2 tox 4%.
For CCc1ccccc1NC(=O)c1noc(C(C)C)c1[N+](=O)[O-] the results were TDP1 inh -3%, DT40 TDP1 no CPT inconclusive, IL1B secr inh inconclusive, TGFb SMAD3 inh -16%, DT40 TDP1 CPT 15µM* and HepG2 tox -17%.
Screening COc1cccc(C(=O)Nc2ccc(-c3nc4ccccc4o3)c(O)c2)c1 returned TDP1 inh 0%, DT40 TDP1 no CPT 16µM*, IL1B secr inh -5, TGFb SMAD3 inh -2%, DT40 TDP1 CPT 18µM* and HepG2 tox -34%.
`COc1ccc(NC(=O)C(c2ccc(OC)cc2)N(C)C(=O)Cc2cccs2)cc1` (stereo not drawn) gave TDP1 inh 6%, DT40 TDP1 no CPT -29%, IL1B secr inh inconclusive, TGFb SMAD3 inh 0%, DT40 TDP1 CPT 23µM*! and HepG2 tox -39%.
Screening O=C(NCc1ccccc1)c1ccc2c(c1)N(Cc1ccccc1F)C(=O)c1ccccc1S2=O (stereo not drawn) returned TDP1 inh 1%, DT40 TDP1 no CPT inconclusive, TGFb SMAD3 inh 0%, DT40 TDP1 CPT inconclusive and HepG2 tox -1%.
For CC1CC(C)CN(c2ncc3c(n2)CC(c2ccccc2)CC3=O)C1 (stereo not drawn) the results were TDP1 inh -1%, DT40 TDP1 no CPT 10µM*, IL1B secr inh -3, TGFb SMAD3 inh -6%, DT40 TDP1 CPT 12µM* and HepG2 tox 16%.
For Cc1ccc(OCC(=O)N(Cc2ccccc2)c2c(N)n(Cc3ccccc3)c(=O)[nH]c2=O)c(C)c1 the results were TDP1 inh 1%, DT40 TDP1 no CPT -9%, IL1B secr inh -5, TGFb SMAD3 inh -26%, DT40 TDP1 CPT -2% and HepG2 tox -13%.
For COC(=O)c1ccc(NC(=O)CSc2nnc(-c3cccnc3)o2)cc1 the results were TDP1 inh -1%[0.505 µM], DT40 TDP1 no CPT 0%, IL1B secr inh -7, TGFb SMAD3 inh 14%, DT40 TDP1 CPT -10% and HepG2 tox -19%.
For Cc1cccnc1C1=NOC(Cc2ccccc2)C(=O)N1Cc1ccccc1F (stereo not drawn) the results were DT40 TDP1 no CPT inconclusive, IL1B secr inh 0, TGFb SMAD3 inh 5%, DT40 TDP1 CPT inconclusive and HepG2 tox -5%.
Screening CCNc1nc(Nc2ccc(C)c(Cl)c2)c2cnn(C)c2n1 returned DT40 TDP1 no CPT 1.6µM*, IL1B secr inh -11, TGFb SMAD3 inh inconclusive, DT40 TDP1 CPT 18µM* and HepG2 tox -59%.
For CC1Cc2ccccc2N1C(=O)c1cc2c(=O)n3ccccc3nc2n1C (stereo not drawn) the results were TDP1 inh 2%, DT40 TDP1 no CPT inconclusive, IL1B secr inh -30, TGFb SMAD3 inh 24%, DT40 TDP1 CPT 12µM* and HepG2 tox -6%.
For CCCN1C(=O)/C(=C/c2ccc(C)o2)SC1=Nc1ccc(OC)cc1 the results were TDP1 inh 9%, DT40 TDP1 no CPT 8.2µM*, IL1B secr inh -12, TGFb SMAD3 inh 18%, DT40 TDP1 CPT 9.2µM* and HepG2 tox -6%.
For CN1CCN(C(=O)CCN2C(=O)/C(=C/c3ccc(F)cc3)SC2=S)CC1 the results were DT40 TDP1 no CPT 18µM*, IL1B secr inh -102*, TGFb SMAD3 inh -21%, DT40 TDP1 CPT inconclusive and HepG2 tox -32%.
Nc1c(Cl)cc(C2=NCCn3c2c2ccc([N+](=O)[O-])cc2[n+]3[O-])cc1Cl was read as TDP1 inh 10%, DT40 TDP1 no CPT 5.8µM*, IL1B secr inh -1, TGFb SMAD3 inh 11µM*, DT40 TDP1 CPT 1.8µM* and HepG2 tox -35%.
`COc1ccc(-c2nc3cnc(OC)nc3n(-c3ccccc3)c2=O)cc1` gave DT40 TDP1 no CPT 20% and DT40 TDP1 CPT 25%.
`CCOc1cc(C2NC(=O)NC(C)=C2C(=O)OCC2CCCCC2)ccc1O` (stereo not drawn) gave TDP1 inh 6%, DT40 TDP1 no CPT inconclusive, IL1B secr inh -10, TGFb SMAD3 inh -13%, DT40 TDP1 CPT inconclusive and HepG2 tox -17%.
FC(F)(F)c1cccc(Cc2noc(CN3CCCC(OCc4ccccn4)C3)n2)c1 (stereo not drawn) was read as TDP1 inh 3%, DT40 TDP1 no CPT 23µM*, IL1B secr inh -11, TGFb SMAD3 inh inconclusive, DT40 TDP1 CPT 18µM* and HepG2 tox 6%.
For CC1CCCCC12NC(=O)N(CC(=O)N1CCN(Cc3ccc(C#N)cc3)CC1)C2=O (stereo not drawn) the results were TDP1 inh 0%, DT40 TDP1 no CPT 7.3µM*, IL1B secr inh 18, TGFb SMAD3 inh -32%, DT40 TDP1 CPT 16µM* and HepG2 tox -44%.
`COC(=O)CCC/C=C1/SCC(NC(=O)c2ccccc2)C1O` (stereo not drawn) gave TDP1 inh 1%, DT40 TDP1 no CPT -5%, IL1B secr inh -6, TGFb SMAD3 inh 10%, DT40 TDP1 CPT -6% and HepG2 tox -5%.
COc1cccc(N2CC(NC(=O)c3ccc4c(c3)OCO4)CC2=O)c1 (stereo not drawn) was read as TDP1 inh -3%, DT40 TDP1 no CPT 1%, TGFb SMAD3 inh 15%, DT40 TDP1 CPT -1% and HepG2 tox 0%.
